The values below come from the supplement of paper PMC6555819.

Common to all, as to test: PBM binding z-score (relative to random genomic background probes); higher = stronger binding; sequences stand for … in GC…GCGATTGACAGCGTAGAATGAAGG
Assay [1] relates to PPARg:RXRa DBDmut IVT, anti-RXR (DBD mutation: RXRa K156A/R161A, NR concentration 270 nM, RXRa partner concentration 90 nM). A digest of the protocol: (§1)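 Each nuclear receptor dimer, without ligand, was incubated for 1 h on custom Agilent 4×180K protein-binding microarrays. Binding was detected with antibodies against each partner (one per run), and scanned fluorescence was regression-normalized. The binding z-scores are referenced to random human genomic background probes.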

Assay [2] has as its system PPARg:RXRa IVT, anti-PPARg (NR concentration 270 nM, RXRa partner concentration 90 nM). A digest of the protocol: as §1
In assay [3] the test system is PPARg DBDmut:RXRa IVT, anti-PPARg (DBD mutation: PPARg1 K132A/R137A, NR concentration 270 nM, RXRa partner concentration 90 nM). A digest of the protocol: as §1
Assay [4] has as its system PPARg DBDmut IVT, anti-PPARg (DBD mutation: PPARg1 K132A/R137A, NR concentration 270 nM). The gist of the method: as §1
The subject of assay [5] is PPARg homodimer (NR concentration 180 nM). The gist of the method:
as §1

The test system of assay [6] is PXR:RXRa (NR concentration 270 nM, RXRa partner concentration 90 nM). A digest of the protocol:
as §1

For assay [7], the system named is PXR homodimer (NR concentration 270 nM). A digest of the protocol: as §1
The test system of assay [8] is RARa:RXR (NR concentration 270 nM, RXRa partner concentration 90 nM). The gist of the method: as §1
In assay [9] the test system is RARa homodimer (NR concentration 270 nM). A digest of the protocol: as §1
The subject of assay [10] is RARb:RXRa (NR concentration 270 nM, RXRa partner concentration 90 nM). The gist of the method: as §1
Assay [11] deals with RARb homodimer (NR concentration 270 nM). The gist of the method:
as §1

Assay [12] deals with RARg:RXRa (NR concentration 270 nM, RXRa partner concentration 90 nM). A digest of the protocol:
as §1

For assay [13], the system named is RARg homodimer (NR concentration 270 nM). A digest of the protocol:
as §1

The test system of assay [14] is RXRa DBDmut IVT, anti-RXR (DBD mutation: RXRa K156A/R161A, NR concentration 90 nM). The gist of the method: as §1
Assay [15] deals with RXRa homodimer (NR concentration 180 nM). The gist of the method:
as §1

The subject of assay [16] is THRa:RXRa (NR concentration 90 nM, RXRa partner concentration 90 nM). A digest of the protocol: as §1
The subject of assay [17] is THRa homodimer (NR concentration 90 nM). The gist of the method:
as §1

Assay [18] relates to VDR:RXRa (NR concentration 270 nM, RXRa partner concentration 90 nM). A digest of the protocol: as §1
Assay [19] has as its system VDR homodimer (NR concentration 270 nM). A digest of the protocol: as §1

ATATGTAGGTTATGGGTCATTCAGGTTGGTTCGC: the PBM binding z-score in [1] came to 7.25; in assay [2] it was 7.26; in assay [3], 2.55; in [4], 1.93; in [5], 3.33; in assay [6], 4. For the same sequence, the PBM binding z-score was 1.51 in assay [7]; 3.63 in [8]; 2.31 in assay [9]; 2.52 in [10]; 2.97 in assay [11]; 3.09 in assay [12]. The PBM binding z-score in assay [13] amounted to 2.28; in [14], 1.31; in [15] it was 3.79; in [16], 2.74; in [17] it was 1.53; in assay [18] it was 4.33. For the same sequence, the PBM binding z-score in assay [19] was found to be 2.76.
Regarding AGAATGAGGTTAAGATCCGGGAAACAGAATACAT, the PBM binding z-score in assay [1] came to 2.97; in [2], 2.71; in assay [3], 1.45; in [4], 0.576; in [5] it was 0.097; in assay [6] it was 0.953. Moreover, the PBM binding z-score came to 0.0989 in [7]; 2 in assay [8]; 0.396 in [9]; 1.88 in assay [10]; 0.774 in assay [11]; 2.06 in assay [12]. Also, the PBM binding z-score in [13] turned out to be 1.4; in assay [14] it was 0.76; in assay [15] it was 2.46; in assay [16], 2.37; in assay [17] it was 0.603; in assay [18] it was 1.05. The sequence further displayed a PBM binding z-score in assay [19] of 0.257.
As to TCTTGGAGATCAAGCAGGTTAAGAAAGCCTGAGT, the PBM binding z-score in assay [1] is 1.33; in assay [2], -0.158; in assay [3] it was -0.0417; in [4], -0.978; in [5], -0.522; in [6], 0.538. Also, the PBM binding z-score in assay [7] was 0.0928; in [8] it was 0.684; in assay [9], -0.244; in [10], 0.272; in assay [11], 0.0966; in [12], 0.06. In addition, the PBM binding z-score in assay [13] was -0.27; in assay [14], 0.163; in assay [15], 0.643; in [16], 0.589; in assay [17], -0.604; in assay [18], 1.04. In assay [19], this sequence gave a PBM binding z-score of 0.0474.
For ACTAGTTGGTCAGCTGAGATCACACACAATTCGG, the PBM binding z-score in [1] is 0.753; in assay [2], 0.741; in assay [3], 1.02; in assay [4], 0.509; in assay [5] it was -0.286; in assay [6] it was 0.0807. For the same sequence, the PBM binding z-score in assay [7] is -0.161; in [8], 0.321; in [9], 0.12; in assay [10], 0.946; in [11], 0.406; in assay [12], 0.638. In addition, the PBM binding z-score in assay [13] is 0.88; in assay [14], 0.396; in assay [15], 0.449; in assay [16] it was 0.991; in [17], -0.107; in assay [18], 0.193. In addition, the PBM binding z-score in assay [19] is -0.0701.
In the case of ATCGAAAGGGCGAGGTGAGTATAGAGAAAGGGAA, the PBM binding z-score was -0.0167 in assay [1]; 0.793 in [2]; 0.764 in [3]; 0.945 in [4]; 0.793 in assay [5]; 0.415 in [6]. The PBM binding z-score stood at 0.345 in assay [7]; 0.69 in assay [8]; 0.319 in assay [9]; 2.09 in [10]; 1.45 in assay [11]; 1.48 in assay [12]. Moreover, the PBM binding z-score is 1.58 in [13]; -0.127 in [14]; 0.756 in assay [15]; 1.63 in assay [16]; 0.413 in [17]; 0.361 in assay [18]. In assay [19], the PBM binding z-score was -0.029.
On to ACTATTAGTTGACTTAGGGCATCCGATACGACGC, for which the PBM binding z-score in assay [1] is 0.311; in assay [2], 0.614; in assay [3] it was 1.03; in assay [4], 0.574; in assay [5], 0.0693; in [6], 0.114. Also, the PBM binding z-score came out at 0.228 in assay [7]; 0.0202 in assay [8]; 0.624 in [9]; 0.643 in [10]; 0.597 in [11]; 0.218 in assay [12]. Besides, the PBM binding z-score in [13] was 0.979; in [14], 0.909; in assay [15] it was 0.613; in assay [16] it was 0.97; in assay [17], 0.239; in assay [18], 0.439. The same sequence returned a PBM binding z-score in [19] of 0.435.
Take ATATGTAGGTTAGCCGGGGTCATTCAGACTAGGC: the PBM binding z-score in assay [1] amounted to 7.11; in assay [2], 6.89; in assay [3], 1.14; in [4], 1.79; in [5] it was 2.77; in [6] it was 6.72. Also, the PBM binding z-score came to 4.32 in assay [7]; 6.2 in assay [8]; 0.664 in assay [9]; 3.31 in assay [10]; 4.07 in assay [11]; 4.69 in assay [12]. For the same sequence, the PBM binding z-score in [13] turned out to be 3.57; in [14], 2.39; in assay [15], 6.32; in [16], 5.21; in assay [17], 2.99; in [18], 6.67. In assay [19], this sequence showed a PBM binding z-score of 5.54.
